Experiments:
Experiment in all cases: protein domain microarray probed with biotinylated miRNA; Domain array: 20 mM Tris-HCl pH 7.4, 200 mM KCl, 0.2 mM EDTA, 0.05% NP40, 2 ug/ul heparin, overnight 4 C. ORF array: PBS pH 7.0 with RNase inhibitor, 100 ng RNA; high values mean tight binding
Conditions in all cases: ssRNA
[1] = biological target: CELF6(1-2) (Homo sapiens, UniProt Q96J87)
[2] = biological target: T1, NCBP2 (Homo sapiens, UniProt P52298)
T1 sequence: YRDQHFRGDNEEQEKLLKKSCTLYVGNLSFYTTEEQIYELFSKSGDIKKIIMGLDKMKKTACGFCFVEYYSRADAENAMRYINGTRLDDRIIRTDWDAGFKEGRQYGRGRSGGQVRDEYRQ

[3] = biological target: T2, hnRNP-D-like (Homo sapiens, UniProt O14979)
T2 sequence: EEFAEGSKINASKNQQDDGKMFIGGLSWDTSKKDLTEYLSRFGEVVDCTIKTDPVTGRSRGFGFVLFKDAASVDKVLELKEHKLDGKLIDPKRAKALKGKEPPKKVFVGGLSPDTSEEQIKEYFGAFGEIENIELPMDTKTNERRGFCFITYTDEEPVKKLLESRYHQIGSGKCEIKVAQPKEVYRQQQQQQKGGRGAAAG

[4] = biological target: IGF2BP2 (Homo sapiens, UniProt Q9Y6M1)
[5] = biological target: NIFK (Homo sapiens, UniProt Q9BYG3)
[6] = biological target: T3, PABPNL1 (Homo sapiens, UniProt A6NDY0)
T3 sequence: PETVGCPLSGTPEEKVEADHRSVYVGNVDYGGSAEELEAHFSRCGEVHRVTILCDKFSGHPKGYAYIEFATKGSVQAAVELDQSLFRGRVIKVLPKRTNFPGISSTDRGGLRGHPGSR

[7] = biological target: PABPC5 (Homo sapiens, UniProt Q96DU9)
[8] = biological target: T4, MYEF2(1-2) (Homo sapiens, UniProt Q9P2K5)
T4 sequence: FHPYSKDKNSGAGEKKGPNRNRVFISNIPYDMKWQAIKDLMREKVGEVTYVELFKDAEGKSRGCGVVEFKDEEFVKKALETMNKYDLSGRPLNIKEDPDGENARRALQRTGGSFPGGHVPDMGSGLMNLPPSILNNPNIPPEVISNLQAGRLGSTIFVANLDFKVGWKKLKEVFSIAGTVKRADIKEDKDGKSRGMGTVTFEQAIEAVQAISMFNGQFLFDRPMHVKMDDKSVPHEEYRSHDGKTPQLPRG

[9] = biological target: T5, CIRBP (Homo sapiens, UniProt Q14011)
T5 sequence: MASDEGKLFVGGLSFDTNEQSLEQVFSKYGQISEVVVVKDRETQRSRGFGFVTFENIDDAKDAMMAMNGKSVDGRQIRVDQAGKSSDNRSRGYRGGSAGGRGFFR

[10] = biological target: ELAVL4 (Homo sapiens, UniProt P26378)
ELAVL4, sequence (P26378 30-385): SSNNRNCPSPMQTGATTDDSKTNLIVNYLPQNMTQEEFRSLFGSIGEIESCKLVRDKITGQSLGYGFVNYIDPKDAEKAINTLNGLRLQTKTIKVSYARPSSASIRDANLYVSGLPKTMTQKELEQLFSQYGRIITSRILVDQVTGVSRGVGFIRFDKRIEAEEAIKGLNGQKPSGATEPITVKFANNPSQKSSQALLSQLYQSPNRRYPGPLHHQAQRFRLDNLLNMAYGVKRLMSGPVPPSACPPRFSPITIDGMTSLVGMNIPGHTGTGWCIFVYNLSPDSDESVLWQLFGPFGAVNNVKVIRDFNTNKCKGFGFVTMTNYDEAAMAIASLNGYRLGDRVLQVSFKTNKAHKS

PABPC5, sequence (Q96DU9 whole entry): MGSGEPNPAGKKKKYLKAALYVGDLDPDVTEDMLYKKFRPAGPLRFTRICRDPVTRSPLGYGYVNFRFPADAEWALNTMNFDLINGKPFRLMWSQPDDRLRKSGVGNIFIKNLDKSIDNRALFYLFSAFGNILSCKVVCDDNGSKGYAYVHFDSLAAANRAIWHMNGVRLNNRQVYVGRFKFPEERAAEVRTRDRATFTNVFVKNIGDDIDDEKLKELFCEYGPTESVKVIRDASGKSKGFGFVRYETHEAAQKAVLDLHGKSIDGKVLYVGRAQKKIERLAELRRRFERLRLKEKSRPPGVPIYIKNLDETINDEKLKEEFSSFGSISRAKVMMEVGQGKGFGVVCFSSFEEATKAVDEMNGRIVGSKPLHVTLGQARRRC
IGF2BP2, sequence (Q9Y6M1 1-177): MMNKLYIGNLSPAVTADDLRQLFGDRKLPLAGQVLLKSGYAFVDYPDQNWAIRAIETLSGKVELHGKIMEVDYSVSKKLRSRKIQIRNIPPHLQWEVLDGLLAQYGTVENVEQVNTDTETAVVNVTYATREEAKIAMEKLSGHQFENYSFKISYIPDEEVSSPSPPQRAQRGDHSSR
CELF6(1-2), sequence (Q96J87 21-233): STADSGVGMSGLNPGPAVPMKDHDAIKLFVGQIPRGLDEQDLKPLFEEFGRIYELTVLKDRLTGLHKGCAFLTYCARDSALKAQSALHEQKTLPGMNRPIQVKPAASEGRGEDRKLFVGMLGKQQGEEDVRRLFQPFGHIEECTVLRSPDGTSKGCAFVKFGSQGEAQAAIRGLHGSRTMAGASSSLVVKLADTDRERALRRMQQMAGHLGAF

Sequence | binding signal [1] [fluorescence intensity] | binding signal [2] [fluorescence intensity] | binding signal [3] [fluorescence intensity] | binding signal [4] [fluorescence intensity] | binding signal [5] [fluorescence intensity] | binding signal [6] [fluorescence intensity] | binding signal [7] [fluorescence intensity] | binding signal [8] [fluorescence intensity] | binding signal [9] [fluorescence intensity] | binding signal [10] [fluorescence intensity]
UGAGGUAGUAGGUUGUGUGGUU | 224 ± 12 | 68.7 ± 13.2 | 751 ± 46.5 | 60.9 ± 10.8 | 207 ± 7.23 | 1609 ± 3.14 | 304 ± 27.6 | 1050 ± 50.7 | 2020 ± 38.1 | 1510 ± 102
UGAGGUAGUAGGUUGUAUGGUU | 89.8 ± 3.29 | 66.8 ± 8.78 | 741 ± 27.9 | 49.2 ± 7.44 | 138 ± 7.4 | 1110 ± 57.4 | 291 ± 13.4 | 789 ± 41.9 | 1980 ± 32.4 | 1450 ± 42.8
CAGUGCAAUGAUGAAAGGGCAU | 105 ± 14.1 | – | 250 ± 14.8 | 91.7 ± 5.63 | 38.6 ± 4.43 | 2030 ± 144 | 187 ± 8.46 | 826 ± 53.3 | 2040 ± 82.9 | 1170 ± 66.8
UAGCUUAUCAGACUGAUGUUGA | 32.2 ± 4.03 | – | 40.3 ± 4.07 | 21.5 ± 2.16 | – | 322 ± 10.4 | – | 393 ± 6.4 | 801 ± 174 | 825 ± 34.8
AGAGGUAGUAGGUUGCAUAGUU | 88.4 ± 8.85 | 29.2 ± 11.8 | 601 ± 9.77 | 130 ± 20.3 | 81.96 ± 0.608 | 1510 ± 38.3 | 351 ± 14.6 | 1130 ± 77.2 | 2620 ± 43 | 1830 ± 31
UGAGGUAGUAGGUUGUAUAGUU | 28.4 ± 3.05 | – | 288 ± 15.7 | 28.3 ± 5.47 | 23 ± 0.658 | 531 ± 16.5 | 52 ± 3.7 | 228 ± 4.88 | 1010 ± 76.7 | 725 ± 56.5

— publication PMC11574364
